Consider 5 compounds from PubChem BioAssay (NCATS).

Several values for one entry are separate records, joined by “and”; a condition that tells them apart may be missing. Equal entries are not always repeated. Unmarked numbers belong to inactive results. Results filed as inconclusive are left out. Activity calls are given as the source filed them. The call rests on the fitted dose curve; in most records, active means well fitted curve in the direction sought with a large enough effect; inconclusive means small, poorly fitted or top-dose-only effect, or another doubt; inactive means no such curve, though single readings can be large; an effect the other way counts as inactive or inconclusive.

Assay [1] deals with Calcium and integrin-binding protein 1 (Homo sapiens) (UniProt Q99828). Kind of assay: Primary qHTS for Identification of Calcium Integrin Binding Protein 1 (CIB1) Competitor (AID 1508620).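 Further: GST tagged CIB1 binding a fluorescein labelled alphaIIb integrin peptide tracer; top concentration of the series differs between compounds; on the % scale 0 is the no-effect control and ±100 the full control effect.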 In short, it runs like this:
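Fluorescence polarization competition: GST-tagged CIB1 (1 uM final) preincubated with compound 15 min at room temperature, then FITC-labelled alphaIIb peptide (100 nM final) added. After 15 min at room temperature, polarization read at Ex 480/Em 540.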
A general note: qHTS replaces the single test concentration by a dilution series.

A short description of assay [2]: Primary qHTS for inhibitors of nuclear receptor binding SET domain protein 2 (NSD2) in an isogenic RCH-ACV NSD2 p.E1099K mutant (9B) (AID 1645876). Further: nearly all actives have a fitted effect of over 70% in size. Further: potency means the concentration at half of the fitted maximal effect.
The target of assay [3] is Phospholipid hydroperoxide glutathione peroxidase GPX4 (Homo sapiens) (UniProt P36969). Kind of assay: Primary qHTS Assay for Inhibitors of Recombinant Selenoprotein Glutathione Peroxidase 4 (GPX4) (AID 1845192). Further: on the % scale 0 is the no-effect control and ±100 the full control effect; nearly all actives have a fitted effect of over 65% in size. Put shortly:
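GR-coupled assay: recombinant GPX4 preincubated 30 min with compound at room temperature; final 200 nM GPX4, 1 mM GSH, 0.5 mM cumene hydroperoxide, 0.5 mM NADPH, 100 nM GR, 0.01% BSA, pH 7.5 Tris. NADPH fluorescence (340/450 nm) read at 0 and 15 min.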

Assay [4] addresses Luciferin 4-monooxygenase (Photinus pyralis) (UniProt P08659). Kind of assay: Primary firefly luciferase (FLuc) qHTS assay for identification of artifact compounds. (AID 1845220). Further: nearly all actives have a fitted effect of over 60% in size. As to conditions: outcome: dose series up to 54.1 µM unless noted. Put shortly: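 D-luciferin and ATP (10 uM each, final) in Tris acetate buffer pH 7.6 were incubated with compounds for 15 min at room temperature. The reaction was started with 10 nM Photinus pyralis luciferase and luminescence read after 5 min. Percent inhibition was fitted to a 4-parameter Hill equation.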

A further assay concerns CRL-7250. Kind of assay: Cytotoxic Profiling of Annotated Libraries Using Quantitative High-Throughput Screening (AID 1296008). Further: nearly all actives have a fitted effect of over 60% in size. Further: potency means the concentration at half of the fitted maximal effect. On max response: on the % scale 0 is the no-effect control and ±100 the full control effect. As to conditions: Five cell lines viability, CellTiter-Glo ATP luminescence, 48-72 h; max response: hits give low values. In short, it runs like this:
(§1)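 Cells exposed to compounds for 48 or 72 hr at 37 degrees Celsius. Viability read as ATP-coupled luminescence with CellTiter-Glo after 10 min at room temperature.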
A general note: Cellular ATP, detected with luciferase, serves as a proxy for viable cell number.

The test system of the next assay is HEK293. The description is as above. As to conditions: Five cell lines viability, CellTiter-Glo ATP luminescence, 48-72 h; max response: hits give low values. In short, it runs like this:
as §1

The test system of a further assay is HaCat. The description is as above. The settings on record: Five cell lines viability, CellTiter-Glo ATP luminescence, 48-72 h; max response: hits give low values. In short, it runs like this:
as §1

A further assay has as its system NIH3T3. Described as above. As to conditions: Five cell lines viability, CellTiter-Glo ATP luminescence, 48-72 h; max response: hits give low values. Put shortly:
as §1

A further assay has as its system C33A. As to the kind of experiment: Primary qHTS to identify gynecologic anti-cancer compounds using libraries of approved drugs and bioactive compounds (AID 1345084). Further: nearly all actives have a fitted effect of over 55% in size. Further: potency means the concentration at half of the fitted maximal effect. The settings on record: Gynecologic cancer cell panel viability, ATPlite luminescence, 48 h; series mostly up to 57.5 µM. In short, it runs like this: (§2)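 Five-point cytotoxicity, 48 h drug exposure at 37 C, 5% CO2, on cells seeded 16 h beforehand. ATP content read by ATPlite luminescence.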

For a further assay, the system named is CASKI. The assay is described as above. As to conditions: Gynecologic cancer cell panel viability, ATPlite luminescence, 48 h; series mostly up to 57.5 µM. Put shortly:
as §2

The test system of the next assay is Es-2. The assay is described as above. As to conditions: Gynecologic cancer cell panel viability, ATPlite luminescence, 48 h; series mostly up to 57.5 µM. Put shortly: as §2
A further assay concerns Hek293T. The assay is described as above. The settings on record: Gynecologic cancer cell panel viability, ATPlite luminescence, 48 h, control line for the selectivity index; series mostly up to 57.5 µM. In short, it runs like this:
as §2

The test system of a further assay is JEG-3. Described as above. As to conditions: Gynecologic cancer cell panel viability, ATPlite luminescence, 48 h; series mostly up to 57.5 µM. In short, it runs like this: as §2
A further assay relates to PA-1. Described as above. As to conditions: Gynecologic cancer cell panel viability, ATPlite luminescence, 48 h; series mostly up to 57.5 µM. In short, it runs like this: as §2
Assay [5] in a line: P-glycoprotein substrates identified in KB-8-5-11 adenocarcinoma cell line, qHTS therapeutic library screen (AID 1346987). Further: nearly all actives have a fitted effect of over 65% in size. Further: potency means the concentration at half of the fitted maximal effect. Put shortly: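 KB-8-5-11: colchicine-selected sub-line of KB-3-1 over-expressing P-gp; assay medium lacked colchicine. 72 h drug exposure at 37 degree C, CellTiter-Glo.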
In assay [6] the test system is Nanoluciferase (engineered Oplophorus gracilirostris luciferase). As to the kind of experiment: Primary Nanoluciferase (NLuc) qHTS assay for identification of artifact compounds. (AID 1845222).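 Further: 0% = DMSO and -100% = no enzyme.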 In short, it runs like this:
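Diluted conditioned medium from NLuc-expressing S16 cells treated with compounds for 15 min at room temperature, then Nano-Glo substrate added; luminescence read after 5 min. Percent inhibition versus no-enzyme and DMSO controls fitted to 4-parameter Hill equation.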

For the next assay, the system named is CAOV3. Kind of assay: Primary qHTS to identify gynecologic anti-cancer compounds using libraries of approved drugs and bioactive compounds (AID 1345084). Further: nearly all actives have a fitted effect of over 55% in size. Further: potency means the concentration at half of the fitted maximal effect. As to conditions: Gynecologic cancer cell panel viability, ATPlite luminescence, 48 h; series mostly up to 57.5 µM. In short, it runs like this:
as §2

In another assay the test system is OV90. Described as above. The settings on record: Gynecologic cancer cell panel viability, ATPlite luminescence, 48 h; series mostly up to 57.5 µM. Put shortly: as §2
Another assay has as its system Tov-21-G. The description is as above. The settings on record: Gynecologic cancer cell panel viability, ATPlite luminescence, 48 h; series mostly up to 57.5 µM. Put shortly:
as §2

A further assay has as its system Tov112D. The description is as above. The settings on record: Gynecologic cancer cell panel viability, ATPlite luminescence, 48 h; series mostly up to 57.5 µM. Put shortly:
as §2

Sequence of Calcium and integrin-binding protein 1 (Homo sapiens) (Q99828 whole entry, looked up): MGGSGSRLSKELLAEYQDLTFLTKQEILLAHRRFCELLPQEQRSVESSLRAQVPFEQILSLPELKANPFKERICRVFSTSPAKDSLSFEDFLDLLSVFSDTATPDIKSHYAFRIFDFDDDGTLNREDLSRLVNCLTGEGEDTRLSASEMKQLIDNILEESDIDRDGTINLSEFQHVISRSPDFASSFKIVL
Sequence of Phospholipid hydroperoxide glutathione peroxidase GPX4 (Homo sapiens) (P36969 whole entry, looked up): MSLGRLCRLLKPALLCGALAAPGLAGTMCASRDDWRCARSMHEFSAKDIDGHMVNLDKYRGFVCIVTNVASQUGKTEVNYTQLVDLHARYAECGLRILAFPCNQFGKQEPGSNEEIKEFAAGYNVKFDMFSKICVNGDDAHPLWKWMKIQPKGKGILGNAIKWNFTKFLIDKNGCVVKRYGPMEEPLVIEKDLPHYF

On to `Cc1sc2c(c1C)C(c1ccc(Cl)cc1)=NC(CC(=O)Nc1ccc(O)cc1)c1nnc(C)n1-2` (stereo not given), for which the Potency entry (in assay [1]; in assay [3]; in the assay with C33A; in the assay on CASKI; in the assay with Es-2; in the assay on Hek293T) was “inactive” each time. Moreover, the Potency entry in the assay on JEG-3 was “inactive”. In addition, the Potency in assay [2] is 129 nM (active) and 263 nM (active); in the assay on CRL-7250, 1.16 µM (active); in the assay on HEK293, 1.46 µM (active); in the assay on NIH3T3, 1.3 µM (active); in the assay on PA-1, 1.78 µM (active). The compound was called inactive in assay [4]. Also, the max response in the assay with HaCat was -9.94%.

As for `C[N@@+]1(CC2CC2)CC[C@]23c4c5ccc(O)c4O[C@H]2C(=O)CC[C@@]3(O)[C@H]1C5`, the Potency entry (in [5]; in [1]; in [2]; in assay [3]; in assay [6]; in the assay with C33A) was “inactive” throughout. For the same compound, the Potency result with CAOV3, in the assay on CASKI, in the assay with Es-2, in the assay with Hek293T, in the assay on JEG-3 and in the assay with OV90 was “inactive” in each case. Further, the Potency result with PA-1, in the assay on Tov-21-G and with Tov112D was “inactive” in each case. Besides, in assay [4], the compound was classed as inactive. The max response with CRL-7250 is 2.78%; with HEK293 it was 0.678%; in the assay on HaCat, -19.5%; in the assay with NIH3T3 it was 2.77%.

As for `C=CCN1CC[C@]23c4c5ccc(O)c4O[C@H]2[C@@H](O)CC[C@@]3(O)[C@H]1C5`, the Potency result (in assay [5]; in assay [1]; in assay [2]; in assay [3]; in [6]; in the assay with C33A) was “inactive” in each case. For the same compound, the Potency result in the assay on CAOV3, in the assay with CASKI, in the assay on Es-2, in the assay with Hek293T, in the assay with JEG-3 and in the assay with OV90 was “inactive” each time. In addition, the Potency result in the assay with PA-1, in the assay on Tov-21-G and in the assay on Tov112D was “inactive” in each case. The result in assay [4] was inactive. Also, the max response is -15.6% in the assay with CRL-7250, -13.2% with HEK293, 3.65% with HaCat and -28.6% with NIH3T3.

Consider `CNc1ccc2oc(C[C@H]3O[C@@]4(CC[C@H]3C)O[C@H](C(C)C(=O)c3ccc[nH]3)[C@H](C)C[C@H]4C)nc2c1C(=O)O` (stereo not given in full), for which the Potency in assay [5] is 2.06 µM (active); in assay [2] it was 16.3 µM (active); in the assay on CRL-7250 it was 5.8 µM (active); in the assay with HEK293, 1.3 µM (active); with HaCat, 7.31 µM (active); in the assay on NIH3T3 it was 3.66 µM (active). Further, the Potency is 11.2 µM (active) in the assay on C33A; 22.4 µM (active) in the assay with CAOV3; 10 µM (active) with Es-2; 8.91 µM (active) in the assay with Hek293T; 12.6 µM (active) in the assay with OV90; 4.47 µM (active) in the assay on PA-1. The Potency in the assay on Tov-21-G was 11.2 µM (active). Moreover, the Potency entry in assay [1] and in assay [6] was “inactive” throughout. The outcome in assay [4] was inactive.

Turning to `c1cncc(OC[C@@H]2CCN2)c1`, the Potency result (in assay [5]; in assay [1]; in assay [2]; in assay [3]; in assay [6]; in the assay with C33A) was “inactive” each time. Also, the Potency entry in the assay on CAOV3, with CASKI, in the assay on Es-2, in the assay on Hek293T, with JEG-3 and with OV90 was “inactive” throughout. Also, the Potency entry in the assay on PA-1, in the assay on Tov-21-G and with Tov112D was “inactive” each time. In addition, in [4], the call was inactive. Also, the max response in the assay on CRL-7250 is 0.617%; in the assay with HEK293 it was 1.76%; in the assay with HaCat, 0.624%; in the assay with NIH3T3, -2.03%.
